Laboratory results: PubChem BioAssay (NCATS)
Records with an inconclusive call do not appear. Where a call stands in place of a potency, no number is given. Active and inactive are the calls of the source. The call rests on the fitted dose curve; in most records, active means well fitted cell-killing curve with a large enough effect; inconclusive means small, poorly fitted or top-dose-only effect, or effect the other way; inactive means no such curve, though single readings can be large or run the other way.

Experiment: Quantitative High-Throughput drug screen in 47 multiple myeloma cell lines against the NCATS MIPE library collection: XG6_PLB cell viability assay (AID 1919865); further: nearly all actives have a fitted effect of over 40% in size
Conditions: XG6 myeloma viability, CellTiter-Glo ATP luminescence, 48 h; series mostly up to 45.8 µM
Method in brief: (§1)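 Readout: median RLU from CellTiter-Glo after 5 min at room temperature. Preceding step was 48 h drug treatment of 500 cells/well at 37 °C, 5% CO2, with DMSO-only and media-only control wells.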
Potency means the concentration at half of the fitted maximal effect.

Structure (SMILES)	Potency
CCOC(=O)c1c(C(C#N)=CN)c2ccc(Cl)c(Cl)c2n1C	inactive
CC(C)N[C@@H]1CCn2c(=O)[nH]c3cccc(c32)[C@@H]1O	2.35 µM (active)
N=c1c2c(-c3ccccc3)c(-c3ccccc3)n(Cc3ccccc3)c2ncn1C1CCC(O)CC1 (stereo not drawn)	6.62 µM (active)
CSCC[C@@H](NC(=O)[C@@H](Cc1ccccc1)NC(=O)CNC(=O)CNC(=O)[C@@H](N)Cc1ccc(O)cc1)C(=O)O	inactive
Cc1c(N)nc([C@H](CC(N)=O)NC[C@@H](N)C(N)=O)nc1C(=O)N[C@H](C(=O)N[C@@H](C)[C@H](O)[C@@H](C)C(=O)N[C@@H](C(=O)NCCc1nc(-c2nc(C(=O)NCCC[S+](C)C)cs2)cs1)[C@@H](C)O)C(O[C@H]1O[C@H](CO)[C@H](O)[C@@H](O)[C@@H]1O[C@H]1O[C@H](CO)[C@@H](O)[C@H](OC(N)=O)[C@H]1O)c1cnc[nH]1 (stereo partly drawn)	0.59 µM (active)
Cc1ccccc1-n1c(Cn2ncc3c(N)ncnc32)nc2cccc(C)c2c1=O	0.0418 µM (active)
CCOC(=O)c1cncn1[C@H](C)c1ccccc1	inactive
O=C(N[C@H]1CN2CCC1CC2)c1ccc(Cl)cc1	8.33 µM (active)
CCNC(=O)CC1N=C(c2ccc(Cl)cc2)c2cc(OC)ccc2-n2c(C)nnc21 (stereo not drawn)	4.69 µM (active)
N#C[C@H](O[C@@H]1O[C@H](CO[C@@H]2O[C@H](CO)[C@H](O)[C@H](O)[C@H]2O)[C@H](O)[C@H](O)[C@H]1O)c1ccccc1	18.7 µM (active)
CC1=NN=C(c2ccc(N)cc2)c2cc3c(cc2C1)OCO3	inactive
CCN1C[C@]2(OC(=O)c3ccccc3NC(C)=O)CC[C@H](OC)[C@@]34[C@H]5CC6[C@@H](OC)C[C@](O)(C(C[C@@H]23)[C@@H]14)[C@@]5(O)[C@@H]6OC	inactive
CC1(N2CCC(n3c([C@@H]4CCCNC4)nc4ccccc43)CC2)CCCCCCC1	9.35 µM (active)
O=C1CCC[C@@H]2[C@H]3CCCN4CCC[C@@H](CN12)[C@@H]34	inactive
CC(C)(C)c1cc(C=C(C#N)C#N)cc(Br)c1O	14.8 µM (active)
CCOP(=O)(OCC)C(C)NC(=O)N(CCCl)N=O (stereo not drawn)	inactive
CC(O)=C(C#N)C(=O)Nc1cc(Br)ccc1Br	inactive
C[C@]12Cc3cn[nH]c3C[C@@H]1CC[C@@H]1[C@H]2CC[C@@]2(C)[C@H]1CC[C@]2(C)O	inactive
CC(N[C@H]1C[C@H]1c1ccccc1)c1ccc2c(c1)OCCO2 (stereo partly drawn)	inactive
COC[C@H]1OC(=O)c2coc3c2[C@@]1(C)C1=C(C3=O)[C@@H]2CC[C@H](O)[C@@]2(C)C[C@@H]1OC(C)=O	4.18 µM (active)
COc1ccc(C(=O)c2c(C)n(CCN3CCOCC3)c3cc(I)ccc23)cc1	10.5 µM (active)
O=C(NCC1CCOCC1)c1cnc(Nc2ccc(Cl)cc2Cl)nc1C(F)(F)F	6.62 µM (active)
C[C@]12CCC(=O)C(O)=C1CC[C@@H]1[C@H]3CCC(=O)[C@@]3(C)CC[C@@H]12	inactive

Experiment: Quantitative High-Throughput drug screen in 47 multiple myeloma cell lines against the NCATS MIPE library collection: XG1_PLB cell viability assay (AID 1919866); further: nearly all actives have a fitted effect of over 35% in size
Conditions: CellTiter-Glo ATP, 48 h; series mostly up to 45.8 µM
Method in brief: as §1

Structure (SMILES)	Potency
O=C1C=CC[C@@H]2[C@H]3CCCN4CCC[C@@H](CN12)[C@@H]34	inactive
Cc1nc(-c2ccc(-c3ccc(C(=O)N4CCc5cc6c(cc54)C4(CCN(C)CC4)CO6)cc3)c(C)c2)no1	inactive
CC(C)N[C@@H]1CCn2c(=O)[nH]c3cccc(c32)[C@@H]1O	3.32 µM (active)
CSCC[C@@H](NC(=O)[C@@H](Cc1ccccc1)NC(=O)CNC(=O)CNC(=O)[C@@H](N)Cc1ccc(O)cc1)C(=O)O	inactive
Cc1c(N)nc([C@H](CC(N)=O)NC[C@@H](N)C(N)=O)nc1C(=O)N[C@H](C(=O)N[C@@H](C)[C@H](O)[C@@H](C)C(=O)N[C@@H](C(=O)NCCc1nc(-c2nc(C(=O)NCCC[S+](C)C)cs2)cs1)[C@@H](C)O)C(O[C@H]1O[C@H](CO)[C@H](O)[C@@H](O)[C@@H]1O[C@H]1O[C@H](CO)[C@@H](O)[C@H](OC(N)=O)[C@H]1O)c1cnc[nH]1 (stereo partly drawn)	0.209 µM (active)
C[C@]12CC[C@H]3[C@@H](CCC4=CC(=O)CC[C@@]43C)[C@H]1CC[C@H]2OC(=O)CCC1CCCC1	inactive
Cc1ccccc1-n1c(Cn2ncc3c(N)ncnc32)nc2cccc(C)c2c1=O	0.296 µM (active)
CCOC(=O)c1cncn1[C@H](C)c1ccccc1	inactive
O=C(N[C@H]1CN2CCC1CC2)c1ccc(Cl)cc1	6.62 µM (active)
CCNC(=O)CC1N=C(c2ccc(Cl)cc2)c2cc(OC)ccc2-n2c(C)nnc21 (stereo not drawn)	5.9 µM (active)
N#C[C@H](O[C@@H]1O[C@H](CO[C@@H]2O[C@H](CO)[C@H](O)[C@H](O)[C@H]2O)[C@H](O)[C@H](O)[C@H]1O)c1ccccc1	23.5 µM (active)
CC1=NN=C(c2ccc(N)cc2)c2cc3c(cc2C1)OCO3	inactive
Cc1c(C(=O)c2cccc3ccccc23)c2cccc3c2n1[C@H](CN1CCOCC1)CO3	inactive
CCN1C[C@]2(OC(=O)c3ccccc3NC(C)=O)CC[C@H](OC)[C@@]34[C@H]5CC6[C@@H](OC)C[C@](O)(C(C[C@@H]23)[C@@H]14)[C@@]5(O)[C@@H]6OC	inactive
CC1(N2CCC(n3c([C@@H]4CCCNC4)nc4ccccc43)CC2)CCCCCCC1	18.7 µM (active)
O=C1CCC[C@@H]2[C@H]3CCCN4CCC[C@@H](CN12)[C@@H]34	inactive
O=[N+]([O-])c1ncc[nH]1	inactive
CN[C@@H]1Cc2cccc3[nH]c(=O)n(c23)C1	inactive
CC(C)(C)c1cc(C=C(C#N)C#N)cc(Br)c1O	11.8 µM (active)
CCCN1CCO[C@@H]2c3cc(O)ccc3OC[C@@H]21	inactive
CCOP(=O)(OCC)C(C)NC(=O)N(CCCl)N=O (stereo not drawn)	inactive
CC(O)=C(C#N)C(=O)Nc1cc(Br)ccc1Br	inactive
C[C@]12Cc3cn[nH]c3C[C@@H]1CC[C@@H]1[C@H]2CC[C@@]2(C)[C@H]1CC[C@]2(C)O	inactive
CC(N[C@H]1C[C@H]1c1ccccc1)c1ccc2c(c1)OCCO2 (stereo partly drawn)	inactive
COC[C@H]1OC(=O)c2coc3c2[C@@]1(C)C1=C(C3=O)[C@@H]2CC[C@H](O)[C@@]2(C)C[C@@H]1OC(C)=O	2.09 µM (active)
CN(C)NC(=O)CCC(=O)O	26.4 µM (active)
COc1ccc(C(=O)c2c(C)n(CCN3CCOCC3)c3cc(I)ccc23)cc1	7.43 µM (active)
C[C@]12CCC(=O)C(O)=C1CC[C@@H]1[C@H]3CCC(=O)[C@@]3(C)CC[C@@H]12	inactive
O=C(Nc1ccncc1)C(=O)c1cn(Cc2ccc(Cl)cc2)c2ccccc12	0.0066 µM (active)
CC(=O)Nc1ccc(OC[C@](C)(O)C(=O)Nc2ccc([N+](=O)[O-])c(C(F)(F)F)c2)cc1	inactive
